Measured values from PubChem BioAssay AID1347426 (Functional Genomics Laboratory (NCATS/FGL), 2020).
In all, about 31,000 sequences went through this assay and about 1,400 (4.5%) were called active. Only a selection was taken, and actives are over-represented in it overall. Unmarked numbers belong to inactive results.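 How the source made its calls: active means median seed-adjusted z-score above 1 or below -1; inactive means the rest.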

assay: Novel Modifiers of Survival Motor Neuron (SMN) Protein: Gene Identification via Genome-wide siRNA Screen; settings: HEK293T SMN2-luciferase reporter, siRNA knockdown, 72 h; actives lie on both sides;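 further: luminescence tracks full-length SMN protein made from the SMN2 reporter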
In short: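 Each of three siRNAs per gene is reverse-transfected (1 pmol) into reporter HEK293T cells whose luciferase output tracks SMN protein level. After 72 h culture, ONE-Glo luminescence is control-normalized, log10-transformed and MAD-standardized; Common Seed Analysis deprioritizes seed-driven hits.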

Compared with GCAUGACCAUAAGAUCCUATT against NUAK2, GAAGGAGAAUGGUAUCACUTT against GPATCH4 is lower in median seed-adjusted z-score: -0.0601 for the first, -0.519 for the second.

Going from CAAAGUAUCUGGAGAACCATT against KIF2C to GGGCCUUUCUUGGACUGAUTT against PHF7, the median seed-adjusted z-score rises from 0.0122 to 0.425.

Compared with CUUCAGUUCGAAUACAUUUTT against RFC5, CAACUGAUGAGUAUCUAGATT against MRCL3 is higher in median seed-adjusted z-score: -0.644 for the first, -0.00909 for the second.

Going from CUUCAGUGCUGAUCAGGUATT against NDUFA2 to GGACCCAGUAUUUCAGGAATT against SFXN4, the median seed-adjusted z-score rises from -0.694 to -0.174.

Going from CGAUAUGGAAAAUCCCUAUTT against ANXA10 to CCCUCUACCUCGUCCGAAUTT against SIRPA, the median seed-adjusted z-score falls from 0.0445 to -0.153.

First: CCACAUCUCAAGUCCACUUTT against PPP1R1A
Second: CACUUACGGUGUGAAAGGATT against SOX5
The median seed-adjusted z-score of the first is lower: -0.529 for the first, 0.123 for the second.

Compared with AGUUACUACCUUAUCCUCATT against POU2F2, GCUAUUUGGUUAUCCUUAUTT against ATP6V0A1 is lower in median seed-adjusted z-score: 0.163 for the first, 0.103 for the second.

Compared with AGAUCCUGUGGAUUAGAAATT against NEU4, GUGCGAAAGAGAAUCUUAATT against SPIRE1 is higher in median seed-adjusted z-score: -0.152 for the first, 0.336 for the second.

Going from GGAACAGCUUAAGAUUGAATT against GNG3 to GGAAGACCUUACACGGUUATT against EIF3E, the median seed-adjusted z-score rises from -0.186 to 0.549.

First: CGCAGAAGAUGUACCAGUUTT against CDH22
Second: CAGGGUCUAUGGUACCGUUTT against UBE3C
The median seed-adjusted z-score of the first is lower: -0.57 for the first, 0.0341 for the second.

Compared with AAAUCCUUGGGUCAACAUUTT against NOX1, CCUUGAUCCUCGACUGUAATT against COL5A1 is higher in median seed-adjusted z-score: -0.221 for the first, -0.00475 for the second.

Going from GGUCAUUGUGAAAAGUAGATT against GCLM to CGCAUACUCUCGCCCUGUATT against ZNHIT2, the median seed-adjusted z-score falls from 0.0509 to -0.339.

First: CGAUAGUGAGUAUAUCAGUTT against ZMYND8
Second: UGAGCGAGUUGAUUUCACATT against ATF5
The median seed-adjusted z-score of the first is lower: -0.065 for the first, 0.233 for the second.

Compared with GUUUCAUCGUAUAUCAAUATT against HSD17B13, GAAGGUUGAUUAUCGUAAATT against BCMO1 is higher in median seed-adjusted z-score: -0.329 for the first, 0.53 for the second.

First: CGAGGAACUAAGACUCAAATT against GPR151
Second: ACAAUUAUUGGAAAGAGAATT against SPRYD5
The median seed-adjusted z-score of the first is lower: -0.263 for the first, 0.151 for the second.

First: CGAAUCUCAUGUUCAGGAATT against LPA
Second: GGGUCAUGUUUGGUUAGAATT against IMMP1L
The median seed-adjusted z-score of the first is higher: -0.321 for the first, -0.444 for the second.

Compared with CGUGGACCACUAUCCCAUUTT against RNF123, GGAAAAACCAACCAAGUUATT against RUFY1 is higher in median seed-adjusted z-score: 0 for the first, 0.119 for the second.

First: GCCUUCAAUUUUCAUACAATT against ZNF19
Second: GAGUGUACCUGGAAUGUCUTT against ARNTL2
The median seed-adjusted z-score of the first is lower: 0 for the first, 0.102 for the second.

First: AAAGUGGAUUGCACACAGATT against TGFB1I1
Second: GAUCAAACCUUGUAUCUCUTT against ARG2
The median seed-adjusted z-score of the first is higher: 0.887 for the first, -0.796 for the second.

Going from GGUAAAGAAUUCUCCGGAATT against FUS to GCAGGAUUGUGAUCCACCATT against PCGF3, the median seed-adjusted z-score falls from 0.92 to 0.876.

Compared with GGAUAUGGUGAGAAUAGAATT against MTHFS, AGCUCACAAGGAUCCCAAUTT against THPO is lower in median seed-adjusted z-score: 0.166 for the first, -0.0366 for the second.

Going from CUCCUACAGUGCUAUCAGATT against ENPP2 to AAUUCCUCUUCAACAUGUATT against HOXD9, the median seed-adjusted z-score rises from -0.305 to -0.123.

Going from GUACUUCAGUGGAGUGAAATT against CDKL1 to UCUGCUAUUUGGUCCUGAATT against TOMM34, the median seed-adjusted z-score falls from -0.28 to -0.503.

Compared with CCUCAUAUGUGGGACAGAATT against USP3, GGUAUGGAUUUAACAGUCATT against DHODH is lower in median seed-adjusted z-score: -0.176 for the first, -0.422 for the second.

Going from GGAAGACUAGGAAUCGGAATT against NYX to CACCCACCGCCACAAUAAATT against BSG, the median seed-adjusted z-score rises from 0.0685 to 0.211.

Compared with GCACGACUUUGUACUCAGATT against HES5, GAGCUAUGGUUACACGGUUTT against GABRQ is lower in median seed-adjusted z-score: -0.00853 for the first, -0.54 for the second.

Going from GCCUCCACGGAAGAUGUAATT against ZNF746 to GCACUUGUAUAAUCAGACUTT against MRLC2, the median seed-adjusted z-score falls from 0.1 to -0.492.

Going from GGACCAUCCAGCUUCUGGATT against GALE to GGAUCUCAUGAGGCGAAUATT against EIF5, the median seed-adjusted z-score rises from -0.153 to 0.362.

Going from GUAGGACUCUCAUUCGGGATT against CCND1 to GGACCCAAUCAACUCAAUATT against SS18, the median seed-adjusted z-score rises from -0.912 to 0.34.

Going from GCCUAAUUGCGGAACAUAUTT against ESCO1 to CGACAAGUUGAAGACCAUATT against CRMP1, the median seed-adjusted z-score falls from 0.755 to -0.354.

Compared with CCUAUUCACUUUACACUGUTT against AKR7A2, AGACAAGUAUGUGAGGAAUTT against BTN2A2 is lower in median seed-adjusted z-score: 0.192 for the first, -0.0599 for the second.

First: GGAUAUCGCACUUCACUCATT against ELL
Second: GGGCGAGCAUUUUCGAGAATT against USP7
The median seed-adjusted z-score of the first is lower: -0.497 for the first, 0.105 for the second.

Going from CCACGUUUUGAUCAACAAUTT against RDH11 to GAUUGCAUAUUACAAACGATT against GIN1, the median seed-adjusted z-score rises from -0.241 to -0.0585.

First: GAUACACUUUGUCACCAAATT against FLT3LG
Second: CUCAUGAACUUGCACAACATT against WNT7A
The median seed-adjusted z-score of the first is lower: -0.166 for the first, 0.0931 for the second.

First: GGAUGAUGUGAACUACAAATT against PTDSS1
Second: GGAGGACAUCGACCAGAUATT against APBA1
The median seed-adjusted z-score of the first is lower: -0.76 for the first, 0.305 for the second.

Going from CGAUAAAGACGGAUUCUAATT against MATK to GAAUAUGAGUACCUAGAUUTT against SELPLG, the median seed-adjusted z-score rises from -0.754 to 0.0378.

First: CACCGACAAUAUAAAGGAATT against SLC25A32
Second: GGAAGAUUAUUACAGUCGATT against RERE
The median seed-adjusted z-score of the first is lower: -0.299 for the first, 0.129 for the second.

First: GGACGGUACUACAGUGUAATT against HDAC8
Second: GGAUUUCCAGGGAUAUUUATT against CDKN2B
The median seed-adjusted z-score of the first is higher: 0.835 for the first, 0.0154 for the second.

First: CAUUGAACGCAGUCCCUUUTT against FLNC
Second: GGAACCUACCUGACUAAGATT against ARL9
The median seed-adjusted z-score of the first is lower: 0.00217 for the first, 0.98 for the second.

First: GGGAGUAUAUUUUGAUGAATT against RARS2
Second: AGAAUAAGUUCAAACAGGATT against RAB4B
The median seed-adjusted z-score of the first is higher: -0.0247 for the first, -0.207 for the second.

Going from CAUGAACAGUUUAUCGUAATT against FMR1 to CUUGCACUCCUGUCCAUAATT against AP3B1, the median seed-adjusted z-score falls from 0.504 to 0.31.

Compared with CUAGUUUGUUGCAAAAUAATT against CDKN2C, CAAUUAAGUUGGAUCCUUUTT against WARS2 is higher in median seed-adjusted z-score: -0.0789 for the first, 0.21 for the second.

First: GGUACAUCGCGAUAUCAAATT against YSK4
Second: CUAGGAGUCAAAGAAAAUATT against RNPS1
The median seed-adjusted z-score of the first is lower: -0.181 for the first, 0 for the second.

Going from GGAGAGAGCGUGUCCUACATT against SIRPA to AAACAAAACUUGCACUUUATT against RASD1, the median seed-adjusted z-score rises from -0.153 to 0.674.

Work on GCCUUGAACCUAGGACCAATT against PRAF2 yielded a median seed-adjusted z-score of -0.326.

For GGAGACUUCUUACCCACCATT against PSMD4, the median seed-adjusted z-score was 1.46 (active).
In the case of CAUACGGACUGUACCUUUATT against PSMC5, the median seed-adjusted z-score is reported as -1.06 (active).
In the case of CCAUCUCCUACAUCGCCGATT against APBA2, the median seed-adjusted z-score is reported as 1.66 (active).
For GCUAUUUCCAGCGAAUAUATT against CNOT1, the median seed-adjusted z-score was 1.2 (active).
For GGACAAGGGAUUAAUAGUATT against ARID1A, the median seed-adjusted z-score was -1.14 (active).
In the case of CUUUAAGACUCAUAACGAATT against GTF2E2, the median seed-adjusted z-score is reported as -1.32 (active).
In the case of GGAAGGAGCUGUCACGCAATT against MED26, the median seed-adjusted z-score is reported as -1.86 (active).
For CGGUGAAGGUGCUAAAGGATT against RAD23A, the median seed-adjusted z-score was -1.13 (active).
For AGUAAUAGUUCAAACCUUUTT against ZNF664, the median seed-adjusted z-score was 1.08 (active).
For CCUUUAGCACGGAUAGUUUTT against ACAT2, the median seed-adjusted z-score was 1.25 (active).
For GGAACGGGCUGGAGUUAAATT against FUBP1, the median seed-adjusted z-score was -1.52 (active).
With UGAACCUUGUGAUAGAUGATT against SNRPG the median seed-adjusted z-score was -3.09 (active).
In the case of GAUGAAGAAUGAUAAGUCATT against HNRNPC, the median seed-adjusted z-score is reported as -2.15 (active).
In the case of GGAACGAGAUUGUCAGAUUTT against POLR2B, the median seed-adjusted z-score is reported as -4.81 (active).
In the case of GGUCAUGAUUGCUAUCCUUTT against TAAR9, the median seed-adjusted z-score is reported as -1.07 (active).
With CCCAAUGCCUGUUUAUUCATT against POLR2J3 the median seed-adjusted z-score was -5.42 (active).
In the case of GAGACCUAACUGUACGUGATT against TSG101, the median seed-adjusted z-score is reported as 1.48 (active).
For CGAUGGUAUUGACUAAGUUTT against HSPA1L, the median seed-adjusted z-score was -1.27 (active).
For GGACGAGAAUGGGAAGAUUTT against ARD1A, the median seed-adjusted z-score was -1.05 (active).
